Test results published in PubChem BioAssay (NCI).
About 79,000 compounds went through this panel and 15% of them were active in at least one assay; those are over-represented in the sample as a whole. Unmarked numbers belong to inactive results. Activity calls are given as the source filed them. Cut-off read from the data, not from the text of the source: active = growth inhibition above about 70%; inactive = the rest.

Key:
[1] = NCI Yeast Anticancer Drug Screen. Data for the rad50 strain (AID 155);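 note: 0% = growth of vehicle-only cultures of the same strain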; settings: S. cerevisiae rad50 strain growth inhibition, hits give high values
Method in brief: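 Inhibition values express reduced yeast growth in compound-treated cultures relative to vehicle-treated controls.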

[2] = NCI Yeast Anticancer Drug Screen. Data for the mec2-1 strain (AID 157); settings: S. cerevisiae mec2-1 strain, hits give high values
Method in brief: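 Mutant yeast (mec2-1) grown with compound; growth inhibition relative to vehicle control reported.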

[3] = NCI Yeast Anticancer Drug Screen. Data for the sgs1 mgt1 strain (AID 161);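 note: 0% = growth of cultures given vehicle only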; settings: S. cerevisiae sgs1 mgt1 strain, hits give high values
Method in brief: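 This yeast growth screen uses a strain with defined DNA-repair lesions; compound-treated growth is compared with vehicle-treated growth.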

[4] = NCI Yeast Anticancer Drug Screen. Data for the cln2 rad14 strain (AID 165);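 note: 0% = growth equal to vehicle treated cultures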; settings: S. cerevisiae cln2 rad14 strain, hits give high values
Method in brief: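 Readout is yeast growth inhibition versus vehicle-treated controls, using a strain with cln2 and rad14 alterations exposed to compound.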

[5] = NCI Yeast Anticancer Drug Screen. Data for the bub3 strain (AID 167); settings: S. cerevisiae bub3 mutant strain, hits give high values
Method in brief: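 Steps: expose the mutant yeast strain to compound; grow alongside vehicle-treated cultures; measure growth; express inhibition against the vehicle cultures.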

[6] = NCI Yeast Anticancer Drug Screen. Data for the mlh1 rad18 strain (AID 175); settings: S. cerevisiae mlh1 rad18 strain growth inhibition, hits give high values
Method in brief: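 Genetically defined yeast (DNA repair-deficient) exposed to compounds; growth inhibition determined relative to vehicle.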

[7] = at 5.0 µM (retest, dose inferred, filed as 0.5)
[8] = at 50.0 µM (retest, dose inferred, filed as 5.0)

| Structure (SMILES) | growth inhibition [1, 7] | growth inhibition [1, 8] | growth inhibition ([1]; at 50.0 µM) | growth inhibition [2, 7] | growth inhibition [2, 8] | growth inhibition ([2]; at 50.0 µM) | growth inhibition [3, 7] | growth inhibition [3, 8] | growth inhibition ([3]; at 50.0 µM) | growth inhibition [4, 7] | growth inhibition [4, 8] | growth inhibition ([4]; at 50.0 µM) | growth inhibition [5, 7] | growth inhibition [5, 8] | growth inhibition ([5]; at 50.0 µM) | growth inhibition [6, 7] | growth inhibition [6, 8] | growth inhibition ([6]; at 50.0 µM) |
| --- | --- | --- | --- | --- | --- | --- | --- | --- | --- | --- | --- | --- | --- | --- | --- | --- | --- | --- |
| Cc1ccccc1N1CCN(c2c3c(nc4ccccc24)CCCCC3)CC1 | -4% | 94% (active) | 97.2% (active) | 7% | 94% (active) | 97% (active) | 7% | 95% (active) | 97.2% (active) | -3% | 95% (active) | 96.4% (active) | -9% | 95% (active) | 97.5% (active) | -4% | 94% (active) | 96.5% (active) |
| O=C1NOCC1N=Cc1cc(Cl)ccc1O (stereo not given) | 9% | 65% | 75.8% (active) | 3% | 30% | 16.9% | -7% | 35% | 26.9% | 0% | 38% | 23.4% | 6% | 61% | 58.9% | 9% | 78% (active) | 84% (active) |
| CC1C(c2ccc3c(c2)OCO3)c2cc3c(cc2OC1N1CCOCC1)OCO3 (stereo not given) | 28% | 49% | 21.3% | 19% | 36% | 7.3% | 17% | 38% | -18.1% | 25% | 27% | 3.7% | 27% | 28% | 18.7% | 27% | 46% | 20.3% |
| CC(C)(C)CC(C)(C)c1ccc(O)c(O)c1 | 96% (active) | 99% (active) | 93.3% (active) | 100% (active) | 99% (active) | 94.2% (active) | 98% (active) | 99% (active) | 94.5% (active) | 55% | 99% (active) | 92.3% (active) | 86% (active) | 98% (active) | 93.3% (active) | 100% (active) | 99% (active) | 93.2% (active) |
| O=C1c2ccccc2-c2ccccc2C(=O)C1(Br)Br | -5% | 8% | 89.8% (active) | -1% | -5% | 91.1% (active) | 3% | -11% | 88.3% (active) | -8% | -4% | 47.3% | -7% | -18% | 66.7% | 0% | -7% | 96.4% (active) |
| O=C(O)CCC(=O)c1ccc(C2CCCC2)c2ccccc12 | 1% | 28% | 69.8% | -3% | 24% | 78.8% (active) | 3% | 34% | 68.3% | -17% | 42% | 72.7% (active) | -13% | 46% | 70.3% (active) | -6% | 11% | 86.6% (active) |
| CC(C)C(=O)NNc1ccccc1 | 28% | 77% (active) | 93.1% (active) | 1% | 57% | 34.2% | 18% | 70% (active) | 87.2% (active) | 15% | 67% | 93.2% (active) | 21% | 95% (active) | 70.4% (active) | 39% | 92% (active) | 83.2% (active) |
| c1cc(NC2CCCCC2)ccc1CN1CCOCC1 | 57% | 90% (active) | 55.3% | 51% | 73% (active) | 70.5% (active) | 80% (active) | 88% (active) | 70% | 72% (active) | 87% (active) | 63.8% | 80% (active) | 78% (active) | 68.2% | 56% | 82% (active) | 79% (active) |
| CC1OC(OC2C(OC3CCC4(C)C(CCC5(C)C4CC=C4C6CC(C)(C)CCC6(CO)C(O)CC45C)C3(C)C)OC(C(=O)O)C(OC3OC(COC4OC(CO)C(O)C(O)C4O)C(O)C(O)C3O)C2O)C(O)C(O)C1O (stereo not given) | -21% | 99% (active) | 92.7% (active) | -22% | 100% (active) | 94.2% (active) | -14% | 98% (active) | 94.4% (active) | 15% | 99% (active) | 92.5% (active) | -9% | 99% (active) | 93.4% (active) | 9% | 99% (active) | 93.5% (active) |
| CC(C)/C(Cl)=N\OC(=O)Nc1ccc(S(N)(=O)=O)cc1 | 15% | 30% | 12.7% | 26% | 28% | 18.8% | 2% | -23% | 68% | 21% | 33% | 45% | 7% | 26% | 77.2% (active) | 22% | 38% | -38.8% |
| O=S(=O)(O)c1cc(N=Nc2ccc(O)c(O)c2)ccc1/C=C/c1ccc(N=Nc2ccc(O)c(O)c2)cc1S(=O)(=O)O | 29% | 83% (active) | 57% | 30% | 89% (active) | 67.6% | 23% | 89% (active) | 68.5% | 31% | 31% | 18.8% | 34% | 86% (active) | 76.3% (active) | 33% | 83% (active) | 75.4% (active) |
| NC(=O)NC(CC(=O)O)C(=O)O (stereo not given) | -6% | 12% | -19.9% | -7% | -4% | -4.35% | -8% | -5% | -6% | -3% | -4% | 65.8% | 3% | -6% | -29.8% | -8% | 4% | -1.7% |
| Nc1n[n+](-c2ccccc2)no1 | 34% | 81% (active) | 61% | 16% | 46% | 33.4% | 24% | 60% | 56.6% | 45% | 59% | 23% | 43% | 59% | 45.2% | 31% | 68% | 70.6% (active) |
| C1CSCCCSCCCSCCCSCCCSC1 | 17% | 24% | 31.2% | 8% | 17% | 21.4% | 7% | 20% | 27.5% | 9% | 22% | 47.4% | 22% | 28% | 25.1% | 15% | 36% | -10.8% |
| CCCCCc1ccc2cc(C(=O)O)[nH]c2c1 | 4% | 59% | 96.7% (active) | 3% | 72% (active) | 95.6% (active) | -4% | 59% | 95% (active) | -1% | 59% | 97.8% (active) | 1% | 47% | 97.2% (active) | 3% | 51% | 98.2% (active) |
| C=C(C)C(=O)OC1CC2=CC(CC3(C)OC3C3OC(=O)C(=C)C13)OC2=O (stereo not given) | 1% | 19% | 88.8% (active) | 3% | 37% | 87% (active) | 4% | 35% | 57.6% | 8% | 15% | 30.5% | 1% | 43% | 78.8% (active) | 4% | 51% | 50.5% |
| O=Nc1ccccc1N=O | 48% | 99% (active) | 99.5% (active) | 30% | 99% (active) | 99.4% (active) | 59% | 99% (active) | 99.2% (active) | 36% | 97% (active) | 98.3% (active) | 80% (active) | 99% (active) | 99.3% (active) | 91% (active) | 99% (active) | 99.4% (active) |
| C/C=C/CC(C/C=C/C)C1CC[N-]CC1.C/C=C/CC(C/C=C/C)C1CC[N-]CC1.[Cl][Pt+2]([Cl])([Cl])[Cl] | 8% | 88% (active) | 97.3% (active) | -62% | 78% (active) | 98.8% (active) | 3% | 91% (active) | 98.8% (active) | 4% | 58% | 97.7% (active) | -3% | 85% (active) | 98% (active) | 7% | 88% (active) | 98.6% (active) |
| C=C1C[C@@]2(OC)OCC[C@H]3C(C)=CCC(C1=O)[C@]32C(=O)OC (stereo not given in full) | 12% | 96% (active) | 98.5% (active) | 15% | 98% (active) | 92.7% (active) | 15% | 98% (active) | 99.1% (active) | 6% | 93% (active) | 96.8% (active) | -5% | 98% (active) | 98.7% (active) | 4% | 97% (active) | 99% (active) |
| NNc1c(Cl)c(F)c(Cl)c(F)c1Cl | 13% | 17% | 21.6% | 5% | 17% | 36.5% | 4% | 26% | 47.5% | 13% | 24% | 34.2% | 3% | 24% | 54.7% | 17% | 24% | 66.7% |
